The values that follow come from PubChem BioAssay (NCATS).

Test [1] in a line: qHTS profiling for inhibitors of Plasmodium falciparum proliferation (AID 504749). Also: nearly all actives have a fitted effect of over 60% in size.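 As to activity, negative = inhibition: 0% = DMSO vehicle and full inhibition = artemisinin control.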 Particulars: P. falciparum in erythrocytes, SYBR Green DNA, 72 h. The gist of the method: (§1)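 Infected RBCs, 0.3% parasitemia/2.5% Hct final; cpd 72 h, 37 C, 5% CO2; lysis buffer with saponin/triton/SYBR Green I, o/n RT dark; FI 485/535; norm. to artemisinin (0.29 uM) and DMSO.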
For the next test, the system named is 3D7. The description is as above. Particulars: P. falciparum in erythrocytes, SYBR Green DNA, 72 h; series mostly up to 28.7 µM. The gist of the method: as §1
The test system of another test is 7G8. The description is as above. Particulars: P. falciparum in erythrocytes, SYBR Green DNA, 72 h; series mostly up to 28.7 µM. The procedure, abridged: as §1
The test system of the next test is AA1029. The description is as above. Particulars: P. falciparum in erythrocytes, SYBR Green DNA, 72 h; series mostly up to 28.7 µM. The procedure, abridged: as §1
A further test deals with AS120. Described as above. Particulars: P. falciparum in erythrocytes, SYBR Green DNA, 72 h; series mostly up to 28.7 µM. The procedure, abridged:
as §1

Another test relates to ATS189. Described as above. Particulars: P. falciparum in erythrocytes, SYBR Green DNA, 72 h; series mostly up to 28.7 µM. The procedure, abridged:
as §1

For the next test, the system named is ATS95. The description is as above. Particulars: P. falciparum in erythrocytes, SYBR Green DNA, 72 h; series mostly up to 28.7 µM. The procedure, abridged: as §1
The next test deals with C2A. The test is described as above. Particulars: P. falciparum in erythrocytes, SYBR Green DNA, 72 h; series mostly up to 28.7 µM. The gist of the method:
as §1

The subject of another test is CP185. Described as above. Particulars: P. falciparum in erythrocytes, SYBR Green DNA, 72 h; series mostly up to 28.7 µM. The procedure, abridged:
as §1

The next test has as its system CP191. The description is as above. Particulars: P. falciparum in erythrocytes, SYBR Green DNA, 72 h; series mostly up to 28.7 µM. The gist of the method: as §1
In another test the test system is CP192. Described as above. Particulars: P. falciparum in erythrocytes, SYBR Green DNA, 72 h; series mostly up to 28.7 µM. The procedure, abridged:
as §1

The test system of the next test is CP194. The description is as above. Particulars: P. falciparum in erythrocytes, SYBR Green DNA, 72 h; series mostly up to 28.7 µM. The gist of the method: as §1
The test system of the next test is CP201. The description is as above. Particulars: P. falciparum in erythrocytes, SYBR Green DNA, 72 h; series mostly up to 28.7 µM. The gist of the method:
as §1

For a further test, the system named is CP203. The description is as above. Particulars: P. falciparum in erythrocytes, SYBR Green DNA, 72 h; series mostly up to 28.7 µM. The procedure, abridged: as §1
For another test, the system named is CP211. Described as above. Particulars: P. falciparum in erythrocytes, SYBR Green DNA, 72 h; series mostly up to 28.7 µM. The procedure, abridged:
as §1

In a further test the test system is CP215. Described as above. Particulars: P. falciparum in erythrocytes, SYBR Green DNA, 72 h; series mostly up to 28.7 µM. The gist of the method: as §1
In another test the test system is CP217. The description is as above. Particulars: P. falciparum in erythrocytes, SYBR Green DNA, 72 h; series mostly up to 28.7 µM. The procedure, abridged: as §1
The mark [2] stands for this setting: at 28.7 µM (top of the series), parasite line A.
Where [3] appears, read: at 28.7 µM (top of the series), parasite line B.
Where [4] appears, read: at 12.8 µM (top of the series), parasite line A.
Setting [5] is: at 12.8 µM (top of the series), parasite line B.

Values joined by “and” are separate entries in the source; they are usually repeats but may differ in a detail not shown here. Equal entries are not always repeated. Results filed as inconclusive are left out. Unmarked numbers belong to inactive results. Active and inactive are the calls of the source. Calls follow the shape of the dose curve; as a rule, active = well fitted inhibition curve with a large enough effect; inconclusive = small, poorly fitted or top-dose-only effect; inactive = flat fitted curve, though single readings scatter.
Potency is read from the fitted curve at half-maximal effect.

`Cc1cc(CC(=O)O)n(C)c1C(=O)c1ccc(Cl)cc1`: the activity, negative = inhibition in test [1] (setting [2]) was -8.03% and -6.63%; in test [1] (setting [3]) it was -3.67% and -0.286%. Moreover, the Potency entry with 3D7, in the test on 7G8, in the test with AA1029, with AS120, with ATS189 and in the test on ATS95 was “inactive” throughout. Besides, the Potency entry in the test on C2A, with CP185, in the test on CP191, with CP192, with CP194 and in the test with CP201 was “inactive” in each case. Besides, the Potency entry in the test on CP203, in the test on CP211, with CP215 and in the test with CP217 was “inactive” in each case.

As for `OCC(O)CN1CCN(c2ccccc2)CC1` (configuration not stated), the activity, negative = inhibition in [1] (setting [2]) was 5.92%; in [1] (setting [3]), 10.4%. Further, the Potency entry in the test on 3D7, in the test with 7G8, with AA1029, in the test on AS120, in the test on ATS189 and in the test on ATS95 was “inactive” in each case. For the same molecule, the Potency entry in the test with C2A, in the test with CP185, with CP191, in the test on CP192, in the test with CP194 and with CP201 was “inactive” each time. The Potency result in the test with CP203, with CP211, in the test with CP215 and in the test on CP217 was “inactive” each time.

`COc1ccccc1O`: the activity, negative = inhibition in test [1] (setting [2]) was 6.24%; in [1] (setting [3]), 17.1%. The Potency result in the test with 3D7, in the test on 7G8, in the test with AA1029, in the test on AS120, with ATS189 and in the test on ATS95 was “inactive” throughout. Also, the Potency entry in the test on C2A, in the test on CP185, in the test on CP191, in the test with CP192, with CP194 and in the test with CP201 was “inactive” throughout. Further, the Potency entry in the test on CP211, in the test with CP215 and in the test on CP217 was “inactive” each time.

Regarding `CCCCc1ncc(/C=C(\Cc2cccs2)C(=O)O)n1Cc1ccc(C(=O)O)cc1`, the activity, negative = inhibition in test [1] (setting [2]) is 6.94%; in test [1] (setting [3]), 4.94%. For the same molecule, the Potency result with 3D7, in the test on 7G8, in the test with AA1029, in the test with AS120, with ATS189 and in the test on ATS95 was “inactive” in each case. Further, the Potency entry in the test with C2A, in the test on CP185, in the test with CP191, with CP192, in the test with CP194 and in the test with CP201 was “inactive” each time. The Potency result with CP211, in the test on CP215 and with CP217 was “inactive” in each case.

Consider `NC(CSCC(=O)O)C(=O)O` (configuration not stated), for which the activity, negative = inhibition in test [1] (setting [2]) is -7.77%; in test [1] (setting [3]), -0.351%. Further, the Potency entry with 3D7, with 7G8, in the test on AA1029, in the test on AS120, in the test on ATS189 and with ATS95 was “inactive” in each case. Also, the Potency entry in the test on C2A, in the test with CP185, in the test with CP191, in the test with CP192, with CP194 and with CP201 was “inactive” each time. Also, the Potency entry with CP203, in the test with CP211 and in the test with CP217 was “inactive” in each case.

`N[C@@H](CSCCCO)C(=O)O`: the activity, negative = inhibition was -6.32% in test [1] (setting [2]) and -2.52% in [1] (setting [3]). Also, the Potency result with 3D7, in the test with 7G8, with AA1029, in the test with AS120, with ATS189 and in the test on ATS95 was “inactive” throughout. The Potency entry with C2A, in the test on CP185, with CP191, in the test with CP192, in the test on CP194 and in the test with CP201 was “inactive” throughout. Also, the Potency result in the test on CP203, in the test with CP211, in the test on CP215 and with CP217 was “inactive” throughout.

For the molecule `CCCn1cnc2c1c(=O)n(CCCCC(C)=O)c(=O)n2C`, the values for the activity, negative = inhibition in test [1] (setting [2]) and in test [1] (setting [3]) were -5.61% and -0.0808%, respectively. Besides, the Potency result with 3D7, in the test on AA1029, in the test with AS120, with ATS189, in the test with ATS95 and in the test on C2A was “inactive” each time. In addition, the Potency result in the test with CP185, in the test with CP191, in the test on CP192, in the test with CP194, in the test on CP201 and in the test on CP203 was “inactive” each time. Further, the Potency result with CP211, in the test with CP215 and in the test with CP217 was “inactive” throughout. Besides, the Potency in the test with 7G8 is 11.2 µM (active).

In the case of `CCCOC(=O)c1ccccc1`, the activity, negative = inhibition in test [1] (setting [2]) is -2.05%; in test [1] (setting [3]), 2.76%. The Potency result with 3D7, with 7G8, in the test with AA1029, with AS120, with ATS189 and with ATS95 was “inactive” each time. Moreover, the Potency entry in the test with C2A, in the test on CP185, in the test with CP191, with CP192, in the test on CP194 and in the test with CP201 was “inactive” throughout. For the same molecule, the Potency entry in the test on CP203, in the test on CP211, in the test with CP215 and with CP217 was “inactive” each time.

For the molecule `CCCCN(CCCC)CCCOC(=O)c1ccc(N)cc1`, the values for the activity, negative = inhibition in test [1] (setting [4]) and in [1] (setting [5]) were -10.5% and 3.88%, respectively. Also, the Potency entry in the test with 3D7, in the test on 7G8, in the test on AA1029, in the test with AS120, in the test with ATS189 and in the test with ATS95 was “inactive” throughout. Further, the Potency entry with C2A, in the test on CP185, in the test with CP191, in the test on CP192, in the test on CP194 and in the test with CP201 was “inactive” in each case. Moreover, the Potency result with CP203, with CP211, in the test with CP215 and in the test with CP217 was “inactive” each time.

For the molecule `COc1cc2[nH]c(=O)[nH]c(=O)c2cc1OC`, the activity, negative = inhibition in test [1] (setting [4]) is -1.12%; in [1] (setting [5]), -2.32%. Also, the Potency entry with 3D7, with 7G8, in the test on AA1029, with AS120, in the test with ATS189 and in the test on ATS95 was “inactive” throughout. In addition, the Potency result in the test with C2A, in the test on CP185, in the test with CP191, in the test with CP192, with CP194 and in the test on CP201 was “inactive” throughout. In addition, the Potency entry with CP203, with CP211, in the test with CP215 and in the test with CP217 was “inactive” in each case.

On to `O=C1c2c(O)cccc2Cc2cccc(O)c21`, for which the activity, negative = inhibition in test [1] (setting [2]) was 14.6%; in test [1] (setting [3]), -4.21%. For the same molecule, the Potency result in the test on 3D7, with 7G8, in the test with AA1029, with AS120, in the test on ATS189 and in the test on ATS95 was “inactive” in each case. Moreover, the Potency entry with C2A, in the test with CP185, in the test on CP191, in the test on CP192, in the test with CP194 and in the test with CP201 was “inactive” each time. In addition, the Potency entry in the test with CP211, in the test on CP215 and in the test on CP217 was “inactive” each time.

Take `CC(=O)NC(Cc1ccccc1)C(=O)O` (configuration not stated): the activity, negative = inhibition in test [1] (setting [2]) was 3.68%; in test [1] (setting [3]), 2.97%. The Potency entry in the test on 3D7, with 7G8, with AA1029, in the test on AS120, in the test on ATS189 and in the test on ATS95 was “inactive” each time. Besides, the Potency entry with C2A, in the test with CP185, in the test on CP191, in the test on CP192, with CP194 and with CP201 was “inactive” throughout. Also, the Potency result with CP211, in the test on CP215 and with CP217 was “inactive” throughout.

For the molecule `CNC(=O)Oc1ccc2c(c1)[C@]1(C)CCN(C)[C@@H]1N2C`, the Potency in test [1] (parasite line A) is 1.58 µM (active); in [1] (parasite line B), 2 µM (active); in the test with 3D7, 3.55 µM (active); with 7G8 it was 2.24 µM (active); in the test on AS120, 2 µM (active); with ATS189, 2.24 µM (active). The Potency with C2A is 1.78 µM (active); in the test on CP185 it was 1.58 µM (active); with CP191, 2.24 µM (active).

As for `CCCCOc1cc(C(=O)OCCN(CC)CC)ccc1N`, the figures for the activity, negative = inhibition in test [1] (setting [4]) and in test [1] (setting [5]) were 8.11% and 4.89%, respectively. Further, the Potency result in the test with 3D7, with 7G8, in the test on AA1029, with AS120, in the test on ATS189 and with C2A was “inactive” in each case. Also, the Potency result in the test with CP185, in the test on CP191, in the test with CP192, in the test with CP194, in the test on CP201 and in the test with CP203 was “inactive” in each case. The Potency entry in the test with CP211, with CP215 and in the test on CP217 was “inactive” throughout.
